Compound activity: PubChem, The Scripps Research Institute Molecular Screening Center
Rows were chosen to be rich in hits. Some 5.7% of all compounds tested hit in one or more screens of this group.
DAX1 inh-1: inhibitors of human orphan nuclear receptor DAX1 (NR0B1); P51843; HEK293 Gal4-DAX1 luciferase reporter, luminescence; inhibition, % at 6.75 µM; hit rate 0.99% among 340,000; AID 504766;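 active = inhibition above the mean over all tested compounds plus 3 SD, cut at about 4.2% in these data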;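 also: 0% = DAX1-transfected cells with DMSO and 100% = empty-vector control cells with DMSO; inhibition shows as a rise in luminescence from relieved DAX1 repression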
ssDAF-12 act: S. stercoralis DAF-12 activation, primary screen; HEK293 ssDAF-12/GRIP1 lit1-tk-luc reporter, luminescence; % of 3 µM dafachronic acid response; activation, % at 6.8 µM; hit rate 1% among 370,000; AID 652126;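 active = activation above the mean over all tested compounds plus 3 SD, cut at about 0.9% in these data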;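 also: 0% = DMSO-only wells and 100% = 3 µM delta7-dafachronic acid wells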
hgDAF-12 ag: hgDAF-12 agonism, primary luciferase screen. HEK293 GAL4-hgDAF12 UAS-luciferase reporter, agonist luminescence; normalized to butyrate control. activation, % at 6.8 µM. hit rate 1.8% among 370,000. AID 687014;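 active = activation above a cutoff set at the mean of all screened compounds plus 3 SD, cut at about 10% in these data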;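 also: 0% = DMSO wells and 100% = sodium butyrate wells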
hcDAF12 agonist: H. contortus DAF-12 activation, primary screen; HEK293 hcDAF-12 lit1-tk-luc reporter, luminescence; 0% DMSO, 100% Δ7-dafachronic acid; activation, % at 6.8 µM; hit rate 1.4% among 370,000; AID 652067;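 active = activation above the mean of all tested compounds plus 3 SD, cut at about 5.5% in these data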;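 also: 100% = response to 3 µM Δ7-dafachronic acid high control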
DAX1 inh-2: blocks DAX1 repression of SF-1 activated StAR promoter. hit rate 1.1% among 370,000. inhibition, % at 6.8 µM. AID 652010. HEK293T StAR-luciferase reporter, SF-1/DAX-1 repression relief;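 active = inhibition above the mean over all tested compounds plus 3 SD, cut at about 3.6% in these data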;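 also: 0% = DAX-1 cells with DMSO and 100% = cells lacking DAX-1 with DMSO; higher inhibition means more luminescence from relief of DAX-1 repression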
AHR act: human AHR activation; P35869; AHR-responsive luciferase reporter cells, luminescence; activation, % at 5 µM; hit rate 2.5% among 320,000; in the data active = activation above about 47%;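 also: 0% = vehicle wells and 100% = reference agonist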
Target sequence (P35869 whole entry, looked up): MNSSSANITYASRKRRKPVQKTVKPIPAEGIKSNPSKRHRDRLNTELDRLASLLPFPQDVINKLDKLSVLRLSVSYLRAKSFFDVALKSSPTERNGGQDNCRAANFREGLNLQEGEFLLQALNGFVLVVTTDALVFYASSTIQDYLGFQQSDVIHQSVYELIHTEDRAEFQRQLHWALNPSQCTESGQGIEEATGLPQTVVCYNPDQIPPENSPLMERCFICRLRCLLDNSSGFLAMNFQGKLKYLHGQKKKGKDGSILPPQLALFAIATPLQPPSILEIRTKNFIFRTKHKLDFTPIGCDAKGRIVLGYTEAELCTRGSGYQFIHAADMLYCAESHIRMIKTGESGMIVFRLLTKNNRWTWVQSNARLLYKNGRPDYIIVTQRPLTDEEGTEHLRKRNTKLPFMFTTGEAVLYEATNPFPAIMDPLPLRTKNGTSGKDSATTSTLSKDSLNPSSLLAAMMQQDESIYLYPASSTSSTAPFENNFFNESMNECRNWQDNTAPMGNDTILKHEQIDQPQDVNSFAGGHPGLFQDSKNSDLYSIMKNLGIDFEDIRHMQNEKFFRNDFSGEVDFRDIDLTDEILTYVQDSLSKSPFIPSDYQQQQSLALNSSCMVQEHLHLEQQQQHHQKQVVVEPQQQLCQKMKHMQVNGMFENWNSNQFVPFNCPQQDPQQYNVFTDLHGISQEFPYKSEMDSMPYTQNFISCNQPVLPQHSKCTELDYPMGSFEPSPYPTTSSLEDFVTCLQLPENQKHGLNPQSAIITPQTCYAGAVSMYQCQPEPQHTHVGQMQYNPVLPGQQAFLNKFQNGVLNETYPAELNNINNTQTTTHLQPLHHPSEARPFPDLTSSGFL
Numbers without * were called inactive; . = not tested or not shown.

SMILES	DAX1 inh-1	ssDAF-12 act	hgDAF-12 ag	hcDAF12 agonist	DAX1 inh-2	AHR act
O=C(NC1CC1)C1=C[C@@H](c2c[nH]c3ccccc23)C[C@@H](OCc2ccc(CO)cc2)O1	1.1	-0.6	11.2*	2.4	0.4	76.2*
COC(=O)Cc1ccc(OC2(C)CCN(Cc3ccccc3OC(F)F)C2)cc1 (configuration not stated)	.	-1.8	-0.6	-1.7	1.4	.
COc1ccc(-c2sc3cc4c(cc3c2C#CC2(N)CCCCC2)OCO4)cc1	3.5	-0.7	-0.8	-0.1	-0.1	66.5*
CCN(CC)CCNc1c(C)cc(CO)c(Cl)c1C	2.5	-1.1	4.0	-1.0	-1.1	.
Clc1ccc(-c2nc(-c3ccccn3)no2)cc1Cl	2.4	0.4	12.4*	3.8	3.6*	72.2*
Cc1ccc2[nH]c3c(N4CCN(Cc5ccccc5)CC4)ncnc3c2c1	-3.2	-2.2	-8.5	-3.6	-2.8	65.1*
O=[N+]([O-])c1ccccc1C(=Nc1ccccc1)c1c(O)cc(O)cc1O	-1.5	-1.1	1.1	0.7	-0.8	.
O=C(/C=C/c1ccccc1)NC(=S)NNC(=O)Cc1cccs1	-0.1	-0.5	5.8	1.5	0.1	48.5*
CCC(C)[C@H](NC(=O)N1CC(=O)Nc2ccccc21)C(=O)N[C@@H](C(=O)O)c1ccccc1 (some centres not stated)	-0.2	-1.1	0.9	-0.3	0.0	0.6
CN(Cc1ccccc1)C(=O)c1[nH]cnc1C(=O)Nc1cccc(Cl)c1	1.6	-0.9	2.4	0.7	-0.2	22.4
COc1ccc(/C=N/OCC(=O)N=Nc2c(O)[nH]c3ccc(Br)cc23)cc1OC	-0.9	-0.3	1.7	2.2	-0.3	78.1*
COc1ccc(/C=C/c2nc(-c3ccccc3O)n[nH]2)cc1OC	1.9	-1.0	11.6*	0.3	3.0	29.1
COC(=O)c1sc(SC)c(S(=O)(=O)C(C)C)c1N/N=C(\C#N)C(=O)c1ccccc1	0.2	-1.0	-1.4	-1.0	0.1	2.0
CCCCCCCCN1C(=O)[C@@H](CC(=O)N2CCN(C(=O)c3ccco3)CC2)C[C@@]2(C(=O)OC)C1=C[C@H](C(C)C)O[C@@H]2C1CC1	.	-0.9	1.9	-0.3	-1.8	.
O=C(O)CN=C(NS(=O)(=O)c1ccc(Cl)cc1)c1ccc(F)cc1	6.0*	-1.2	0.3	-0.3	0.3	-1.3
C/C(=N\NC(=O)c1cccc([N+](=O)[O-])c1)c1ccncc1	-1.6	-0.3	4.4	0.8	-0.8	78.3*
COc1ccc(Cl)cc1N(C(C)=O)c1nc(C)cc(C)c1C#N	5.1*	-0.7	-0.4	5.9*	0.1	54.2*
O=C1c2ccccc2C(=O)N1OCc1ccc(Cl)cc1	2.0	-0.6	2.3	0.1	0.1	51.3*
COc1ccc(OCc2cc(C(=O)NC(C)c3nc(C)cs3)no2)c(Cl)c1 (configuration not stated)	1.9	-0.1	11.9*	4.1	0.8	.
O=C(CN1CCN(c2ccc(O)cc2)CC1)Nc1ccccc1C(=O)NCCc1ccccc1	-2.1	-1.2	-2.7	-1.9	-6.0	74.4*
Cc1ccc2oc(-c3ccccc3)nc2c1	1.8	-0.1	6.2	0.8	2.3	2.1
Nc1ncnc(Nc2ccc(F)c(Cl)c2)n1	1.7	-1.2	2.1	0.2	1.2	4.7
COc1cccc(C(=O)COC(=O)c2cccs2)c1	0.7	-0.9	2.2	1.6	1.4	6.5
COc1cc(C2Nc3cc(C)c(C)cc3NC3=C2C(=O)CC(C)(C)C3)ccc1OC(C)=O (configuration not stated)	-0.4	-0.6	-0.1	-1.2	0.1	61.0*
COc1ccc(-c2nc3c(Br)c(N)c(Br)cc3o2)cc1	1.0	.	.	.	.	48.6*
SMILES	DAX1 inh-1	ssDAF-12 act	hgDAF-12 ag	hcDAF12 agonist	DAX1 inh-2	AHR act
O=C(OCc1nc2ccccc2s1)c1cc2ccccc2oc1=O	.	0.9*	3.6	6.2*	1.3	18.6
C=CCc1cc(/C=N/NC(=O)CSc2nnc(CCCc3ccc(OC)cc3)o2)cc(OC)c1O	-0.8	-1.2	-0.5	-2.3	-1.4	16.7
COc1cccc(-c2noc(-c3ccc(Cl)nc3)n2)c1	0.9	-1.1	5.7	0.5	1.3	53.6*
Cc1cc(C)c2c(N=NN3CCOCC3)[nH]nc2n1	-1.3	0.4	-2.8	0.1	0.1	14.6
O=C(CCCC(=O)N1CCN(c2ccccc2F)CC1)N1CCN(c2ccccc2F)CC1	1.8	-1.2	-0.5	-1.5	0.5	1.1
CC(c1nc2ccccc2[nH]1)N(C(=O)C1=NNC(=O)CC1)c1ccccc1 (configuration not stated)	.	1.4*	0.8	4.4	1.7	.
CC(C)COc1ccc(CNC(=S)Nc2ccccc2)cc1Cl	-1.4	-1.3	-2.9	-2.2	-0.9	36.3
CC(C)(C)NC(=O)c1cc(-c2ccc3c(c2)OCO3)nc2ccccc12	0.4	-0.2	4.0	5.9*	-0.7	69.8*
CN1c2ccccc2C(C)(C)C12CC(c1cccc(S(=O)(=O)N3CCCC3)c1)=NO2 (configuration not stated)	-1.6	-1.8	0.2	-2.5	0.2	-0.2
O=C(Nc1ccccc1N1CCOCC1)c1cc2ccccc2o1	-0.1	1.3*	2.1	1.3	-0.3	9.7
CC(=O)c1csc(COc2ccc(Cl)cc2)n1	9.3*	-0.2	7.8	3.0	2.4	-8.7
CN1CCCN(C(=O)c2cc3c(s2)CCCC3)CC1	-0.3	-0.4	2.8	-1.1	0.9	2.7
Cc1cc(C)nc(/N=C(\N)Nc2ccccc2-c2ccccc2)n1	-0.3	-2.4	-3.5	-2.4	-0.5	9.1
CC(C)c1ccc(NC(=S)NNC(=O)c2cccs2)cc1	3.5	-0.5	11.4*	0.7	1.7	7.5
C=CCNC(=O)NC(=O)COC(=O)CNS(=O)(=O)c1ccc(F)c(F)c1F	5.2*	-1.1	-0.6	-0.1	-0.5	1.1
Nc1ccccc1-c1nc2ccccc2[nH]c1=O	1.1	-0.7	5.9	1.6	1.0	.
CN(c1ccc(OCC(=O)NCCc2ccccc2)cc1)S(=O)(=O)c1ccc(Cl)cc1	-0.4	-0.5	3.1	3.2	4.2*	16.1
Cc1ccc(S(=O)(=O)N2CCOCC2)cc1C(=O)NNC(=O)c1ccoc1C	3.2	-1.5	0.9	0.6	0.2	0.0
O=C1c2ccccc2C(=O)N1CSc1nnc2c3ccccc3n(CCc3ccccc3)c2n1	1.2	.	.	.	.	-6.7
c1c2c(cc3sc(N4CCCCC4)nc13)OCO2	-1.4	0.7	9.0	6.0*	3.3	-8.6
C/C(=N\NC(=O)c1cccc(S(=O)(=O)N2CCCC2)c1)c1cccs1	0.6	-1.3	6.1	0.2	2.3	4.3
O=C(O)c1ccc(/C=N/NC(=O)c2ccc3c(c2)OCCO3)cc1	0.4	0.4	5.7	5.2	0.7	3.9
Cc1nc(N)ncc1-c1ccc2c(c1)OCO2	-1.1	-0.8	0.5	-0.8	0.8	2.3
COc1ccc(S(=O)(=O)NCc2ccco2)cc1C(=O)N1CCCCC1	5.0*	-1.4	1.5	-2.0	-0.3	-2.9
CC(C)(C)NC(=O)C(c1ccnc2ccccc12)n1c(=O)c(-c2ccco2)nc2ccccc21 (configuration not stated)	.	0.1	-1.0	3.4	4.0*	.
